Drawing on PubChem BioAssay, this text covers inhibition for 21 molecules.

Values without a mark were called inactive. No rule for the calls is given here.

The target of this assay is Pantothenate synthetase (Mycobacterium tuberculosis (strain ATCC 25618 / H37Rv)) (UniProt P9WIL5). Briefly: Coupled enzyme confirmation of inhibitors against recombinant Mtb PanC (AID 375).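 Also: 0% = full reaction with vehicle and 100% = no enzyme background.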 The following applies: coupled enzyme assay; at 10 µM, active compounds read high.
Chain of Pantothenate synthetase (Mycobacterium tuberculosis (strain ATCC 25618 / H37Rv)) (P9WIL5 whole entry, looked up): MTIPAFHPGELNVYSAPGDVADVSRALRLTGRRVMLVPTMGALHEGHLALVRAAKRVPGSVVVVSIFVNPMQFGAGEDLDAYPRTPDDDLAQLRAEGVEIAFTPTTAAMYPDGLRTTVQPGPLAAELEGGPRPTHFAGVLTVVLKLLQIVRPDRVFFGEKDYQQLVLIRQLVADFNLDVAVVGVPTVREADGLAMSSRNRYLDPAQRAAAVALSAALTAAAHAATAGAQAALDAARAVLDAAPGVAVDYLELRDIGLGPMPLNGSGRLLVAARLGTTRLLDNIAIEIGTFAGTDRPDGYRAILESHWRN
A word on the inhibition: it is the relative decrease from the control value, in per cent. In the case of `CC1(C)CC(=O)CC(C2(O)C(=O)N(Cc3ccccc3)c3ccccc32)O1` (stereo unspecified), the inhibition was 0%. Consider `COC(=O)c1[nH]c2cccc(C)c2c1NC(=O)CN1CCCc2ccccc21`, for which the inhibition was 1%.

With `COc1cccc(C(=O)n2cnnc2N)c1OC`, the inhibition is 4%. For `O=c1cc(CN2CCN(c3ccc(F)cc3)CC2)nc2sccn12` the value was 0%; for `Cc1ccc(C)c(N(CC(=O)NC2CCCC2)C(=O)CCCC(=O)Nc2ccccn2)c1`, 2%; for `Cc1cc(Oc2ccc(Cl)cc2)nc(-c2ccccc2O)n1`, 7%. Turning to `COc1ccc(-c2c(=O)n(OCc3ccccn3)c3ccccc3[n+]2[O-])cc1OC`, the inhibition was 3%. As to `O=C(CP(=O)(CO)CO)c1ccc(Cl)cc1`, the inhibition is 0%.

For `COc1cccc(OC)c1C(=O)Nc1cccc(C(C)=O)c1`, the inhibition is 2%.

Take `CCCCC(NS(=O)(=O)c1ccc(OC)cc1)C(=O)O` (stereo unspecified): the inhibition is 0%.

As to `CC(=O)Nc1cccc(-c2nnc(-c3ccccc3)o2)c1`, the inhibition was 4%. For `COc1ccccc1OCC(=O)N1CCN(c2ccccc2OC)CC1` the value was 0%.

In the case of `O=C(C1CCCN(S(=O)(=O)c2cnc[nH]2)C1)N1CC(=O)N(CCc2ccccc2)C(=O)C1` (stereo unspecified), the inhibition was 0%. `Cc1c(C(=O)O)sc2ncn(C)c(=O)c12`: the inhibition was 0%.

`CCOC(=O)c1ccc(NC(=O)CSc2nnc(COc3ccccc3)n2C)cc1`: the inhibition was 0%. Regarding `CC(C)CCNC(=O)C(c1cccs1)N(CC1CCCO1)C(=O)Cn1nnc2ccccc21` (stereo unspecified), the inhibition is 0%. Take `CCN(CC)CCCN1C(=O)C(O)=C(C(=O)c2ccco2)C1c1ccc(C)o1` (stereo unspecified): the inhibition was 13%. Turning to `CCOc1cc(C2C(C(=O)OC(C)C)=C(C)N=C3SCCC(=O)N32)ccc1OC(C)=O` (stereo unspecified), the inhibition is 0%. As to `COC(=O)C1=C(C)OC(N)=C(C#N)C1c1ccccc1` (stereo unspecified), the inhibition was 0%. As for `CN(C)S(=O)(=O)c1ccc(S(=O)(=O)Nc2ccc3c(c2)oc2ccccc23)cc1`, the inhibition is 0%.

On to `Cn1c([N+](=O)[O-])cnc1COC(N)=O`, for which the inhibition is 0%.
